# Source: PubChem BioAssay (National Center for Advancing Translational Sciences (NCATS))
# RORgamma inh = inhibitors of mouse ROR gamma transcriptional activity. Drosophila S2 Gal4-RORgamma UAS-luciferase reporter, 20 h. Potency, µM (titrated, usually from 53.6 µM), for the others: at the highest dose activity change, negative = inhibition, hits mostly inhibitors. actives 5.4% (n = 310,000); note: nearly all actives have a fitted effect of over 60% in size
# Target sequence (P51450 whole entry, looked up, the tested form may be a part): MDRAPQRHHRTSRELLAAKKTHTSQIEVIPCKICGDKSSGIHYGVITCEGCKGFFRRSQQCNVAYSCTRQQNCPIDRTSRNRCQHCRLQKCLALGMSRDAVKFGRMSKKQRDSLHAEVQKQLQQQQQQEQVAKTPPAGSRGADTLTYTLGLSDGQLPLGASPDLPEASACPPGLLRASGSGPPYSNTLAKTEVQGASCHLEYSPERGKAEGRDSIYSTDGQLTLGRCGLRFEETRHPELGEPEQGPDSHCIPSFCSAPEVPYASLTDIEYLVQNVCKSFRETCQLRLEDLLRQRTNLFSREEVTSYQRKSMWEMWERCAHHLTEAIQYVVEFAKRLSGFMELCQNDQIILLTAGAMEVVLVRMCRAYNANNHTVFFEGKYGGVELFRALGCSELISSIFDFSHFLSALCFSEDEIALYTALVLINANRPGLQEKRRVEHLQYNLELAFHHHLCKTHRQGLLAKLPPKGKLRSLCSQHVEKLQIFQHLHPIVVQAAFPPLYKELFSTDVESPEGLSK
#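 Stable Schneider cell line, Gal4 DNA-binding domain fused to ROR gamma, UAS-luciferase. Cmpd 1 hr RT → CuSO4 700 uM final → 20 hr RT → luciferase reagent 10 min → luminescence.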
# DT40 TDP1 no CPT = qHTS for Inhibitors of human tyrosyl-DNA phosphodiesterase 1 (TDP1): qHTS in cells in absence of CPT. DT40 Tdp1-/- hTDP1 cells, no CPT, ATP luminescence, 48 h. actives 15% (n = 420,000). Potency, µM (highest dose often 46.2 µM), without a hit: at the highest dose activity change, negative = growth inhibition, actives largely listed as inhibitors; note: nearly all actives have a fitted effect of over 55% in size
#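 Chicken DT40 Tdp1-/- cells stably complemented with human TDP1 were seeded at 400 cells/well with DMSO in place of 20 nM camptothecin. After compound pinning, cells grew at least 48 hr at 37 °C; viability read by CellTiter-Glo luminescence.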
# VP16 counter = inhibits Gal4-VP16 luciferase reporter, ROR gamma counter-screen; AID 2546; Potency, µM (series often up to 53.6 µM), inactives show at the highest dose activity, negative = inhibition, most hits filed as inhibitors; actives 3.5% (n = 310,000); Drosophila S2 Gal4-VP16 UAS-luciferase, luminescence, 20 h;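 note: Gal4-VP16 expression switched on by copper sulfate through the metallothionein promoter; nearly all actives have a fitted effect of over 50% in size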
# TDP1 inh = inhibitors of human tyrosyl-DNA phosphodiesterase TDP1; Q9NUW8; recombinant TDP1, AlphaScreen DNA substrate cleavage; Potency, µM (top dose mostly 130 µM), inactives show at the top dose activity change, negative = inhibition, hits mostly inhibitors; actives 0.28% (n = 350,000); AID 485290; note: nearly all actives have a fitted effect of over 40% in size
#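 Here, a 5' biotin and 3' phosphotyrosine-FITC DNA oligonucleotide reports Tdp1 activity: intact substrate bridges AlphaScreen beads, while cleavage leaves a 3' phosphate and drops signal. All incubations at room temperature.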
# DT40 TDP1 CPT = growth inhibition of DT40 Tdp1-/-;hTDP1 cells with camptothecin (screen for TDP1 inhibitors) | actives 12% (n = 420,000) | Potency, µM (top dose mostly 46.2 µM), inactives show at the highest dose activity change, negative = growth inhibition, actives largely listed as inhibitors | AID 686979 | chicken DT40 Tdp1-/-;hTDP1 cells + 20 nM CPT, ATP luminescence, 48 h; note: nearly all actives have a fitted effect of over 55% in size
#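 Cell growth measured by CellTiter-Glo luminescence after a minimum 48 h, 37 C compound exposure with 20 nM CPT in Tdp1-knockout DT40 cells stably expressing hTDP1, seeded 400/well; qHTS titration format.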
# * = called active by the depositor; ? = inconclusive; nt = no result shown; [ ] = remark or other dose. Sampled rows, rich in hits. Any-hit rate of the full collection: about 19%. Calls come from the whole dose curve; as a rule, active = well fitted curve in the direction sought with a large enough effect; inconclusive = small, poorly fitted or top-dose-only effect, or another doubt; inactive = no such curve, though single readings can be large; an effect the other way counts as inactive or inconclusive. % is set by controls: 0 for no effect and ±100 for the full control effect; potency is the fitted concentration of half-maximal effect.
SMILES,RORgamma inh,DT40 TDP1 no CPT,VP16 counter,TDP1 inh,DT40 TDP1 CPT
COC(=O)c1cc2oc3ccccc3c2n1Cc1nc(-c2ccccc2C)oc1C,nt,-3%,nt,2%,3%
CCOC(=O)C1(C(=O)OCC)COC(=O)C2(CC)OC21 (centres undefined),nt,-23%,nt,nt,-16%
Cc1c(C(=O)C(=O)N2c3ccc(F)cc3CCC2C)c2ccccc2n1C (centres undefined),-9%,2.6µM*,-2%,-1%,2.6µM*
O=C(c1cc(COc2ccc(F)cc2F)on1)N1CCN(C2CCCC2)C(=O)C1,19%,?,4%,2%,?
O=C(C[n+]1ccc(Cc2ccccc2)cc1)Nc1ccc([N+](=O)[O-])cc1Cl,-4%,15µM*,-14%,4%,?
COc1ccccc1NC(=O)COC(=O)c1ccc2c(=O)n3c(nc2c1)CCC3,nt,-2%,nt,nt,-2%
COc1cc(NC(=O)CCc2c(C)nc3c(c(C)nn3-c3ccccc3)c2C)cc(OC)c1OC,nt,12µM*,nt,5%,15µM*
CC(=O)c1ccc(OC(C)C)c(CC(C(N)=O)C(N)=O)c1,2%,-2%,4%,6%,?
CC(C)N1CCC(N2CCN(Cc3nc4ccccc4s3)CC2CCO)CC1 (centres undefined),-7%,-1%,0%,4%,7%
CC(=O)Nc1ccc(CN2CCN(CC(C)C)C(CCO)C2)cc1 (centres undefined),11%,-6%,-4%,0%,37%
Cc1ccc(S(=O)(=O)NC(CC(C)C)C(=O)Oc2ccc3c4c(c(=O)oc3c2)CCC4)cc1 (centres undefined),3%,-20%,-1%,0%,-27%
COc1cc(CN2CCC3(CCC(CNC(=O)c4ccccc4)O3)CC2)cc(OC)c1 (centres undefined),nt,?,nt,nt,10µM*
O=C(/C=C/c1ccc(Cl)cc1Cl)N(Cc1ccc(Cl)cc1)C1CCS(=O)(=O)C1 (centres undefined),?,16µM*,-21%,3%,?
CNC(=O)c1cccn1-c1ccsc1C(=O)OC,20%,18µM*,2%,9%,?
CC(=Nc1ccccc1)C1=C(O)C(Cc2ccc(O)cc2)NC1=O (centres undefined),nt,0.0082µM*,nt,nt,0.018µM*
O=C(c1cccc(F)c1)N1CCC[C@@]2(CCN(Cc3ccccc3)C2)C1,-7%,-22%,-3%,nt,14%
COc1cc(C(=O)Nc2ccc(-c3nc4cc(C)c(C)cc4o3)cc2)cc(OC)c1OC,nt,?,nt,0%[12.3 µM],?
Nc1nc(=O)n(C2OC(CO)C(O)C2O)cc1F (centres undefined),nt,0.0058µM*,nt,nt,0.033µM*
COc1ccc2c(c1)C(c1ccccc1OC)CC(=O)O2 (centres undefined),4%,nt,0%,13µM*,nt
Cc1nn(C)c(C)c1N1C(=O)c2cccc3c(N)ccc(c23)C1=O,-5%,-10%,-1%,4%,-26%
O=C(Nc1ccc(O)cc1)C1CCCN1S(=O)(=O)c1ccc(F)cc1 (centres undefined),-12%,?,3%,0%,?
CCN1CCN(c2nc3ccccc3nc2C(C#N)S(=O)(=O)c2ccc(C)c(C)c2)CC1 (centres undefined),-14%,-9%,-1%,8%,-4%
CCN(CC)C(=O)COc1ccc(/C(C)=N/NC(=O)c2ccccc2Br)cc1,15%,6%,25%,-2%,0%
N/C(=N\OC(=O)c1ccc(Cl)cc1Cl)c1ccccn1,7.1µM*,2%,?,5%,-23%
Cc1ccc(-c2noc(CCC(=O)NC3CCN(Cc4ccccc4)CC3)n2)cc1,?,?,?,2%,13µM*
SMILES,RORgamma inh,DT40 TDP1 no CPT,VP16 counter,TDP1 inh,DT40 TDP1 CPT
CCCCN(Cc1ccccc1)S(=O)(=O)c1cc(Br)cc2c1N(C(C)=O)C(C)C2 (centres undefined),?,13µM*,?,2%,16µM*
Fc1ccc(N=Cc2ccc[nH]2)cc1,-28%,22%,-3%,-13%,2%
Cc1ccnc(NC(=O)CCC2COc3ccccc3O2)c1 (centres undefined),?,1%,7%,7%,2%
CCOC(=O)c1c(C)[nH]c(C(=O)C(C)OC(=O)c2cccc(OCc3c(C)noc3C)c2)c1C (centres undefined),?,18µM*,?,-1%,21µM*
CCN(CC(=O)Nc1c(F)cccc1F)C(=O)Cc1csc(-c2ccccc2)n1,nt,-29%,nt,0%,-26%
CC1(CC(=O)N/N=C/c2cc(Br)c(O)cc2O)OCCO1,10µM*,?,-15%,2%,?
COc1ccccc1OCC(=O)NCC1CCCN(C(=O)c2ccccc2SC)C1 (centres undefined),2%,15µM*,24%,1%,?
O=C(Nc1ccc2c(c1)N(S(=O)(=O)c1cccs1)CCC2)c1c(F)cccc1F,nt,16µM*,nt,nt,?
CC(C)CN1CCC(C(=O)N2CCN(c3ccccc3F)CC2)CC1,-14%,-20%,-12%,-8%,-1%
COc1ccc(NS(=O)(=O)c2ccc(NN=Cc3ccc(C(=O)O)cc3)c([N+](=O)[O-])c2)cc1,nt,nt,nt,45µM*,nt
Cc1ccc(-c2nc3nc(C)cc(C)n3c2Nc2ccc3c(c2)OCCO3)cc1,nt,-42%,nt,8%,?
COc1cccc(-c2cc3c(c(OC)c2)OCCN(Cc2ccccc2O)C3)n1,nt,-16%,nt,nt,0%
COc1ccc(S(=O)(=O)N(C)C[C@H]2Oc3ncc(C#CC4(O)CCCC4)cc3C(=O)N([C@@H](C)CO)C[C@@H]2C)cc1,nt,?,nt,nt,9.2µM*
O=C(NC(=S)N1CCCCC1)c1csc([N+](=O)[O-])c1,0.35µM*,?,1.1µM*,5%,-10%
O=C(CSCc1nc2cccnc2n1C1CCCCC1)NCc1cccc(Cl)c1,nt,10µM*,nt,3%,23µM*
Cc1ccc(S(=O)(=O)N(C)c2ccc3c(c2)C(=O)c2ccccc2-3)cc1,nt,?,nt,nt,16µM*
O=C(Nc1ccc(Br)cn1)c1cccc(S(=O)(=O)N2CCCC2)c1,nt,?,nt,1%,1%
COc1cc(-c2ccc(N=C=O)c(OC)c2)ccc1N=C=O,6%,nt,-2%,23%,nt
NC(=O)c1ccc(N2CCN(S(=O)(=O)c3ccccc3)CC2)c([N+](=O)[O-])c1,13%,7.3µM*,?,0%,?
COc1ccc2c(Sc3ccc(Cl)cc3)c(C(=O)NCCCN3CCCCC3)[nH]c2c1,nt,23µM*,nt,11%,23µM*
